# A selection: hits, their analogues and other compounds. The true share with any hit is near 19%.
# DT40 TDP1 CPT – DT40-hTDP1 cell growth loss with CPT; actives 12% (n = 420,000); chicken DT40 Tdp1-/-;hTDP1 cells + 20 nM CPT, ATP luminescence, 48 h; AID 686979; Potency, µM (series often up to 46.2 µM), for the others: at the highest dose activity change, negative = growth inhibition, most hits filed as inhibitors; note: potency is the fitted concentration of half-maximal effect; % is set by controls: 0 for no effect and ±100 for the full control effect; nearly all actives have a fitted effect of over 55% in size
#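 Cell growth measured by CellTiter-Glo luminescence after a minimum 48 h, 37 C compound exposure with 20 nM CPT in Tdp1-knockout DT40 cells stably expressing hTDP1, seeded 400/well; qHTS titration format.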
# TGFb SMAD3 inh – inhibitors of TGF-b signaling; Potency, µM (titrated, usually from 46.1 µM), for the others: at the top dose activity, negative = inhibition, hits mostly inhibitors; HepG2 CAGA-GFP TGF-b/SMAD3 reporter, GFP fluorescence, 18 h; TGF-beta stimulated, 500 pg/mL final; AID 588855; actives 1.2% (n = 410,000); note: potency is the fitted concentration of half-maximal effect; % is set by controls: 0 for no effect and ±100 for the full control effect; nearly all actives have a fitted effect of over 65% in size
#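 Inhibition was scored as loss of TGF-beta-induced (500 pg/mL final, 18 hours, 37 degrees C) GFP in HEPG2 cells carrying a CAGA-GFP reporter, in DMEM with 1% FBS. Well GFP was summed per cell; Activity was normalised to unstimulated and stimulated DMSO wells, then concentration-response fitting.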
# DT40 TDP1 no CPT – qHTS for Inhibitors of human tyrosyl-DNA phosphodiesterase 1 (TDP1): qHTS in cells in absence of CPT | DT40 Tdp1-/- hTDP1 cells, no CPT, ATP luminescence, 48 h | Potency, µM (top dose mostly 46.2 µM), without a hit: at the top dose activity change, negative = growth inhibition, hits mostly inhibitors | actives 15% (n = 420,000); note: potency is the fitted concentration of half-maximal effect; % is set by controls: 0 for no effect and ±100 for the full control effect; nearly all actives have a fitted effect of over 55% in size
#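 A cellular qHTS used chicken DT40 cells lacking endogenous Tdp1 but carrying stably transfected human TDP1. Compounds were applied without camptothecin, and cell growth kinetics were judged by ATP-dependent luminescence after ≥48 hr.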
# HepG2 tox – counter-screen for TGF-b inhibitors: cytotoxicity in HepG2 cells. HepG2 CAGA-GFP viability, ATP luminescence, 18 h. Potency, µM (top dose mostly 46.1 µM), without a hit: top-dose activity change, negative = cytotoxicity, usual class: cytotoxic. actives 0.76% (n = 410,000). AID 588856; note: potency is the fitted concentration of half-maximal effect
#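 CellTiter-Glo luminescence gave cytotoxicity after 18 hours at 37 degrees C. The cells were HepG2 CAGA-GFP in 1% FBS DMEM, stimulated with 500 pg/mL TGF-beta after compound addition. %Activity was normalised to no-cell wells (complete cell-killing) and DMSO (no toxicity), and curves were fitted and classified.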
# TDP1 inh – TDP1 (human) enzyme inhibition. Q9NUW8. recombinant TDP1, AlphaScreen DNA substrate cleavage. Potency, µM (series often up to 130 µM), without a hit: at the highest dose activity change, negative = inhibition, actives largely listed as inhibitors. actives 0.28% (n = 350,000); note: potency is the fitted concentration of half-maximal effect; % is set by controls: 0 for no effect and ±100 for the full control effect; nearly all actives have a fitted effect of over 40% in size
# Target sequence (Q9NUW8 whole entry, looked up): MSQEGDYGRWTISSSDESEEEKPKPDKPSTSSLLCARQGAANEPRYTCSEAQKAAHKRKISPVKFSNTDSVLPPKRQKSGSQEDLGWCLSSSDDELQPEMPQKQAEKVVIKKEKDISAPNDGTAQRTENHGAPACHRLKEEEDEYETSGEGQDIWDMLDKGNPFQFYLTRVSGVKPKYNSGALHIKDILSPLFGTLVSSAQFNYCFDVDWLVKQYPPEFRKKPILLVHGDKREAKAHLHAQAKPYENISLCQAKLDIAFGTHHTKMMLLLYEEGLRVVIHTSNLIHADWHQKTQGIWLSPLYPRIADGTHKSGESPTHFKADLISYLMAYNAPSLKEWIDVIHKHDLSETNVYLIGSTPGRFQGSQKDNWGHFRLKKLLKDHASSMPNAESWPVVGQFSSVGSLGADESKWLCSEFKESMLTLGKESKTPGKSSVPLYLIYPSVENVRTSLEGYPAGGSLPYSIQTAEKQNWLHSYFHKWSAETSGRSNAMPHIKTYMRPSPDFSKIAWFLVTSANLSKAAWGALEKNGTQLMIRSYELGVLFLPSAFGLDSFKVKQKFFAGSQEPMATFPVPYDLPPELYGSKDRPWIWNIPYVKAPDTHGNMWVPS
#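 AlphaScreen read-out: signal falls as enzyme removes the 3' tyrosine-FITC from a 5'-biotinylated DNA oligo (15 nM, 5 min, RT). Enzyme was E. coli-made recombinant Tdp1 at 1 nM, exposed to compound for 15 min beforehand; beads 10 ug/ml, 10 min.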
# IL1B secr inh – inhibitors of inflammasome signaling (IL-1 beta secretion); THP-1 LPS/ATP IL-1B secretion, AlphaLISA, 16 h; stronger effect = lower value; activity change, % at 57.5 µM; actives 4.7% (n = 360,000); AID 743279; in the data active = activity change below about -50%; inconclusive = mostly about -30% to -49%; note: % is set by controls: 0 for no effect and ±100 for the full control effect
#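 THP-1 cells pretreated 1 hr with compounds (up to 57.5 uM final), then stimulated with LPS (250 ng/mL final) plus ATP (1.25 mM final); secreted IL-1B measured by AlphaLISA after 16 hr, decreased signal indicating inhibition.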
# An asterisk follows results filed as active; ? = inconclusive; / = not tested or not shown; [ ] = remark or other dose. Unless noted, calls come from the whole dose curve; as a rule, active = well fitted curve in the direction sought with a large enough effect; inconclusive = small, poorly fitted or top-dose-only effect, or another doubt; inactive = no such curve, though single readings can be large; an effect the other way counts as inactive or inconclusive.
SMILES,DT40 TDP1 CPT,TGFb SMAD3 inh,DT40 TDP1 no CPT,HepG2 tox,TDP1 inh,IL1B secr inh
C#CCN1C(=O)S/C(=C\c2ccc(N3CCOCC3)cc2C)C1=O,?,?,7.3µM*,-2%,2%,0
CCc1ccc(NC(=S)NC2CC3CCC(C2)N3Cc2ccco2)cc1 (stereo not drawn),18µM*,-27%,23µM*,-25%,1%,-4
COc1ccccc1N1CCN(S(=O)(=O)CCNC(=O)CCCc2ccccc2)CC1,?,-5%,21µM*,-2%,/,-2
CC/C=C\C/C=C\C/C=C\C/C=C\C/C=C\CCCC(=O)NCCO,/,/,/,/,6%,/
CC(C)Oc1ccc(C2(C#N)CC[N+](C)(C)CC2)cc1,10%,?,-4%,-16%,-1%,0
COc1ccc(N2C(=O)NC(=O)/C(=C\c3ccc([N+](=O)[O-])s3)C2=O)cc1,13µM*,?,?,1%,-1%,?
CC1CC2CC(=O)C3CCCN4CCCC2[C@]34C1 (stereo partly drawn),6%,/,-2%,/,12%[56.1 µM],/
C/C=C(/C)C(=O)O[C@H]1C(C)=C2C([C@@H]1OC(=O)CCCCCCC)[C@@](C)(OC(C)=O)C[C@@H](OC(=O)CCC)[C@@]1(O)[C@H]2OC(=O)[C@@]1(C)O (stereo partly drawn),/,/,/,/,13%[56.1 µM],/
CCc1nn(CC(=O)N2CCN(Cc3ccc4c(c3)OCO4)CC2)c(=O)c2cc3occc3n12,?,-5%,?,23%,1%,-19
O=P(Nc1ccccc1)(Nc1ccccc1)Oc1ccc(Cl)cc1,-37%,-5%,-17%,-16%,2%,22
O=C(Nc1ccccc1)N1CC2(CCN(C(=O)Oc3ccccc3)CC2)C1,-16%,/,-11%,/,/,/
Cc1ccc([C@H]2C[C@@H](n3cc(C4CC4)nn3)[C@H](O)CN2Cc2cccs2)cc1,-29%,-3%,-21%,-24%,/,3
O=C(CI)c1ccc(Cl)cc1,-20%,-2%,-4%,-5%,/,/
CCC(=NCCc1c[nH]c2ccccc12)c1c(O)n(C)c(=O)n(C)c1=O,4µM*,13%,6.3µM*,-24%,6%,?
COCCNC(=O)N1[C@H]2CC[C@@H]1C(C(=O)OC)=C(c1cccc(C#N)c1)C2,-2%,-11%,-5%,-14%,0%,11
COc1ccc(-n2nnnc2C(CCSC)N2CCC(n3c(=O)[nH]c4ccccc43)CC2)cc1 (stereo not drawn),?,?,21µM*,0%,/,-27
CCC(c1nnnn1-c1ccc(OC)cc1)N1CCC(n2c(=O)[nH]c3ccccc32)CC1 (stereo not drawn),?,3%,?,2%,/,-22
Cc1ccc(-n2c(C)nc3ccccc3c2=O)c(C)c1,?,-24%,16µM*,-1%,-3%,7
CCOC(=O)c1c(C)n(Cc2ccccc2)c2ccc(O)cc12,-12%,18µM*,-30%,7%,5%,-3
Cc1ccc(-c2cc(-c3ccccc3)cc(-c3ccccc3)[n+]2-c2ccccc2C(=O)O)cc1,9.2µM*,?,9.2µM*,-40%,-2%,-2
Cc1cc(-c2nc3ccccc3s2)ccc1NC(=O)c1cc(Cl)ccc1Cl,?,0%,?,2%,-5%,/
NCC#Cc1ccccc1,/,/,/,/,5%[56.1 µM],/
CN1[C@H](CC(=O)c2ccccc2)CCC[C@H]1C[C@@H](O)c1ccccc1,13%,/,-20%,/,5%,/
COc1cccc(Nc2nc(C(N)Cc3ccc(F)cc3)cs2)n1 (stereo not drawn),18µM*,?,8.2µM*,-73%,/,-64*
CCCCn1c(NC(=O)c2ccco2)c(C(=O)OCC)c2nc3ccccc3nc21,9.2µM*,-2%,4.6µM*,-32%,-4%,?
SMILES,DT40 TDP1 CPT,TGFb SMAD3 inh,DT40 TDP1 no CPT,HepG2 tox,TDP1 inh,IL1B secr inh
COc1cc(OC)c(OC)cc1CN1CCN(C(=O)COc2ccc3ccccc3c2)CC1,?,-7%,26µM*,-46%,1%,?
Cc1cc(C)cc(N2C(=O)NC(=O)/C(=C\c3cccn3-c3ccccc3)C2=O)c1,?,?,?,-5%,-2%,-99*
N=C1c2ccccc2CN1NC(=O)c1ccc(Br)cc1,-15%,-12%,2%,-19%,2%,-102*
CC12CCC3C(CC=C4CC(O)CCC43C)C1C/C(=C\c1ccccc1F)C2=O (stereo not drawn),?,-4%,23µM*,-5%,0%,23
S=P(N1CCCCCC1)(N1CC1)N1CC1,3.3µM*,8%,4.1µM*,-2%,/,-8
Cc1ccc(-c2nc(CS(=O)CC(=O)NC3CCCC(C)C3C)c(C)o2)cc1 (stereo not drawn),-17%,?,11%,1%,4%,-54*
CC[n+]1c(-c2ccccc2)c2cc(N)ccc2c2ccc(N)cc21,0.16µM*,?,0.15µM*,-14%,9%,-99*
C=C1C(O)C2OC3(CCC(/C=C/C(C)C4CC(C)=CC5(OC(CC(C)(O)C(=O)O)CCC5O)O4)O3)CCC2OC1C(O)CC(C)C1OC2(CCCCO2)CCC1C (stereo not drawn),/,/,/,/,-3%[3.34 µM],/
CCCOP(=O)(OCCC)C(NC(=O)c1cc(OC)c(OC)c(OC)c1)c1ccccc1 (stereo not drawn),-24%,0%,?,-22%,7%,0
COc1ccc(OCC(=O)N2CCN(Cc3ccc4c(c3)OCO4)CC2)cc1,-27%,-10%,12%,-14%,-6%,-10
O=C1OC2(c3cc(Br)c(O)cc3Oc3c2cc(Br)c(O)[c]3[Hg])c2ccccc21 (stereo not drawn),4.5µM*,/,3.6µM*,/,/,/
C[C@]12CC(=O)CC1CCC1C2CC[C@@]2(C)C1CC[C@@H]2O (stereo partly drawn),-24%,-5%,-28%,-2%,1%,-19
CCCCn1nnnc1C(C1CC1)N1CCC(n2c(=O)[nH]c3ccccc32)CC1 (stereo not drawn),?,-25%,?,-46%,/,-15

# Bioassay records deposited in PubChem by National Center for Advancing Translational Sciences (NCATS).
